Seven compounds from ChEMBL document CHEMBL1961873, “Compounds: GSK PKIS; Assays: Nanosyn kinase panel” (2012) can be followed below.

For test [1], the target named is Leukocyte tyrosine kinase receptor (Homo sapiens) (UniProt P29376). The conditions noted are these: at 1 µM.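 Also: each value is the mean inhibition of LTK.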
Test [2] concerns the target Tyrosine-protein kinase Lyn (Homo sapiens) (UniProt P07948). The conditions noted are these: at 0.1 µM.
Test [3] shares this target. The settings on record: at 1 µM.
For test [4] the target is unchanged. The conditions noted are these: at 0.1 µM. The source holds these as a separate data set.
The target is the same in test [5]. The settings on record: at 1 µM. This is another data set of the same source.
Test [6] has as its target T1, Tyrosine-protein kinase Mer (Homo sapiens) (UniProt Q12866).
T1 sequence (whole entry): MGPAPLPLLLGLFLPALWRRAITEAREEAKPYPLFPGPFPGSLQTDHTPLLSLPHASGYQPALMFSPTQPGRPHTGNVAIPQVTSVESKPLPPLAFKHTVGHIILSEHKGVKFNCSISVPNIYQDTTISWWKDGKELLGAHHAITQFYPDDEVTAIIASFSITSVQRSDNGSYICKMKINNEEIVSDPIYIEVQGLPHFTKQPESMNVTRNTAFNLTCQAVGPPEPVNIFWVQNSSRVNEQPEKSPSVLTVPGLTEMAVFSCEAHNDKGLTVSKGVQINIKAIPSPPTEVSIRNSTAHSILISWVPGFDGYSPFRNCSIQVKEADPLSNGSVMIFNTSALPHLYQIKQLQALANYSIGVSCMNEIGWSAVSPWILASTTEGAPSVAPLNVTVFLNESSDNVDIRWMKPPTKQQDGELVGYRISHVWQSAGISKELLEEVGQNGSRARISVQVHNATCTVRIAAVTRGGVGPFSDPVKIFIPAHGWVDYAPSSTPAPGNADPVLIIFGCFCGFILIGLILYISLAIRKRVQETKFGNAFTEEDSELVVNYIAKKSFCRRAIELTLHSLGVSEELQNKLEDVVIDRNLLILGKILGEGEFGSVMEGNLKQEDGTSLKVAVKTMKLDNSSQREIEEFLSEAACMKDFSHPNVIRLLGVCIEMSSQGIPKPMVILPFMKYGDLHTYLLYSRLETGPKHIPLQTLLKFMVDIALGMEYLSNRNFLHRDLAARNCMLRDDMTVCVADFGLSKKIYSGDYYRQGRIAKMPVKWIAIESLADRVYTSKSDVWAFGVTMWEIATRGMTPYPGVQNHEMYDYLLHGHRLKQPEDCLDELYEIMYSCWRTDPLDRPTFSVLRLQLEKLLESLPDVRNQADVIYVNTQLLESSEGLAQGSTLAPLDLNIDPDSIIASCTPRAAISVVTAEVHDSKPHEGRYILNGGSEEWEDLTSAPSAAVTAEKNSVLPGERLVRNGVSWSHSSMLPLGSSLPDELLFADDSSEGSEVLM
The conditions noted are these: at 0.1 µM.

Test [7] addresses T1, Tyrosine-protein kinase Mer (Homo sapiens). The conditions noted are these: at 1 µM.
For test [8], the target named is Hepatocyte growth factor receptor (Homo sapiens) (UniProt P08581). The conditions noted are these: at 0.1 µM.
For test [9] the target is unchanged. The conditions noted are these: at 1 µM.
Test [10] deals with T2, Muscle, skeletal receptor tyrosine-protein kinase (Homo sapiens) (UniProt O15146).
T2 sequence (whole entry): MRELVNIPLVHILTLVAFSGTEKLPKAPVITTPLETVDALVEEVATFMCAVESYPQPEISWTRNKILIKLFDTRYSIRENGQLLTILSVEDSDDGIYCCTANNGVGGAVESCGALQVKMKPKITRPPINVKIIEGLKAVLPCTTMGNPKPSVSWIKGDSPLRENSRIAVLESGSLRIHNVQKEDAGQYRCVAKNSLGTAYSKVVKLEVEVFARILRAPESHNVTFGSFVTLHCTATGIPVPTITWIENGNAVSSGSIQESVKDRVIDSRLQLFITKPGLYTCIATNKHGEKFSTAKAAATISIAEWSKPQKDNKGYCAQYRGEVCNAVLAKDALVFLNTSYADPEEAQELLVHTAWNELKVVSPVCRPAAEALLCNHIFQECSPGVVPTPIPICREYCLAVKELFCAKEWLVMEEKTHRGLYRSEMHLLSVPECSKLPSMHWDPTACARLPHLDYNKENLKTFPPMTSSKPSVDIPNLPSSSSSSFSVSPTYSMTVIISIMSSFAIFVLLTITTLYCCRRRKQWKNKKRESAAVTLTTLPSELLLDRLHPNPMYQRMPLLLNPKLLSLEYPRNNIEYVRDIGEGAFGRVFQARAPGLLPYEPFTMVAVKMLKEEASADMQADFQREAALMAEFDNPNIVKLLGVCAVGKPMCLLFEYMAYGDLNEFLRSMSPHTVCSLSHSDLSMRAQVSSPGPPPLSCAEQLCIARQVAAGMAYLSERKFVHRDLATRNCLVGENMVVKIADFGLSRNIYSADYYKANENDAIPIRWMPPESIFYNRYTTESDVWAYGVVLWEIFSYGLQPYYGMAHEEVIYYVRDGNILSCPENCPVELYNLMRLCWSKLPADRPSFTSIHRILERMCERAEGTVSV
The settings on record: at 0.1 µM.

In test [11] the target is T2, Muscle, skeletal receptor tyrosine-protein kinase (Homo sapiens). The conditions noted are these: at 1 µM.
Test [12] addresses Platelet-derived growth factor receptor alpha (Homo sapiens) (UniProt P16234). The settings on record: at 0.1 µM.
Test [13] shares this target. The conditions noted are these: at 1 µM.
Test [14] deals with Platelet-derived growth factor receptor alpha (Homo sapiens), P16234 [D842V]. The settings on record: at 0.1 µM.
Test [15] shares this test system. The conditions noted are these: at 1 µM.
Test [16] deals with Platelet-derived growth factor receptor alpha (Homo sapiens), P16234 [T674I]. The conditions noted are these: at 0.1 µM.
Sequence of Platelet-derived growth factor receptor alpha (Homo sapiens), P16234 [T674I] (P16234 whole entry T674I): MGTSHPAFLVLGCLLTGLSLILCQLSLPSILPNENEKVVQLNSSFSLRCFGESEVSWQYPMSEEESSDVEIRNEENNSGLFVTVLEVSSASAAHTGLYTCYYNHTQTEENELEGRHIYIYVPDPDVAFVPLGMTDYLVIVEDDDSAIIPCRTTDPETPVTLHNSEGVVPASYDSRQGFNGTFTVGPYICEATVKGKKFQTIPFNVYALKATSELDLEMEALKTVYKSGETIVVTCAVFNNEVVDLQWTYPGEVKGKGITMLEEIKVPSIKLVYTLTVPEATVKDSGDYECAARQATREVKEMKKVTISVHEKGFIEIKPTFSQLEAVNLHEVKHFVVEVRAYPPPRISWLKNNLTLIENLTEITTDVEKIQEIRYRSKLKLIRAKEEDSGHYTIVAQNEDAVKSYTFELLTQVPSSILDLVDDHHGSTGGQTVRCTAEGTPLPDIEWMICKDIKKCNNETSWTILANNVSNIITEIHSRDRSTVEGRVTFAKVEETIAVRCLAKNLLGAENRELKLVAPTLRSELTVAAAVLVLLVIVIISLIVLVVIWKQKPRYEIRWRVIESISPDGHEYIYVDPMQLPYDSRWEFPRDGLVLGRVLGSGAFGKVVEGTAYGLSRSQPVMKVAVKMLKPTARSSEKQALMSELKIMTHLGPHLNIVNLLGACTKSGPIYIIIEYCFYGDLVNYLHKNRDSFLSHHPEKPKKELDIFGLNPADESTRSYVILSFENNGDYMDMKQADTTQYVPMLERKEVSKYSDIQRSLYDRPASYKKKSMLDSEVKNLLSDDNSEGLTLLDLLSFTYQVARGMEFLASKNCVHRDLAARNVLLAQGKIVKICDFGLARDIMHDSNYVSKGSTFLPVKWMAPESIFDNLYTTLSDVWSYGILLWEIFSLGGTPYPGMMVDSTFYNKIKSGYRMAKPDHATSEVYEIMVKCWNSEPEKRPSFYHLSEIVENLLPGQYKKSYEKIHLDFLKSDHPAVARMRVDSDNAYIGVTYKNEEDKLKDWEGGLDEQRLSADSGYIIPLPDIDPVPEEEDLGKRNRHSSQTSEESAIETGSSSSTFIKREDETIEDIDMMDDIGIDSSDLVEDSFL
For test [17] the test system is unchanged. The settings on record: at 1 µM.
The test system of test [18] is Platelet-derived growth factor receptor alpha (Homo sapiens), P16234 [V561D]. The conditions noted are these: at 0.1 µM.
Sequence of Platelet-derived growth factor receptor alpha (Homo sapiens), P16234 [V561D] (P16234 whole entry V561D): as the sequence (P16234 whole entry T674I) above, with V561D, I674T counted along it
Test [19] has the same test system. The conditions noted are these: at 1 µM.
The target of test [20] is Platelet-derived growth factor receptor beta (Homo sapiens) (UniProt P09619). The conditions noted are these: at 0.1 µM.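 Also: reported value is the mean percent inhibition of the kinase.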
Sequence of Platelet-derived growth factor receptor beta (Homo sapiens) (P09619 whole entry): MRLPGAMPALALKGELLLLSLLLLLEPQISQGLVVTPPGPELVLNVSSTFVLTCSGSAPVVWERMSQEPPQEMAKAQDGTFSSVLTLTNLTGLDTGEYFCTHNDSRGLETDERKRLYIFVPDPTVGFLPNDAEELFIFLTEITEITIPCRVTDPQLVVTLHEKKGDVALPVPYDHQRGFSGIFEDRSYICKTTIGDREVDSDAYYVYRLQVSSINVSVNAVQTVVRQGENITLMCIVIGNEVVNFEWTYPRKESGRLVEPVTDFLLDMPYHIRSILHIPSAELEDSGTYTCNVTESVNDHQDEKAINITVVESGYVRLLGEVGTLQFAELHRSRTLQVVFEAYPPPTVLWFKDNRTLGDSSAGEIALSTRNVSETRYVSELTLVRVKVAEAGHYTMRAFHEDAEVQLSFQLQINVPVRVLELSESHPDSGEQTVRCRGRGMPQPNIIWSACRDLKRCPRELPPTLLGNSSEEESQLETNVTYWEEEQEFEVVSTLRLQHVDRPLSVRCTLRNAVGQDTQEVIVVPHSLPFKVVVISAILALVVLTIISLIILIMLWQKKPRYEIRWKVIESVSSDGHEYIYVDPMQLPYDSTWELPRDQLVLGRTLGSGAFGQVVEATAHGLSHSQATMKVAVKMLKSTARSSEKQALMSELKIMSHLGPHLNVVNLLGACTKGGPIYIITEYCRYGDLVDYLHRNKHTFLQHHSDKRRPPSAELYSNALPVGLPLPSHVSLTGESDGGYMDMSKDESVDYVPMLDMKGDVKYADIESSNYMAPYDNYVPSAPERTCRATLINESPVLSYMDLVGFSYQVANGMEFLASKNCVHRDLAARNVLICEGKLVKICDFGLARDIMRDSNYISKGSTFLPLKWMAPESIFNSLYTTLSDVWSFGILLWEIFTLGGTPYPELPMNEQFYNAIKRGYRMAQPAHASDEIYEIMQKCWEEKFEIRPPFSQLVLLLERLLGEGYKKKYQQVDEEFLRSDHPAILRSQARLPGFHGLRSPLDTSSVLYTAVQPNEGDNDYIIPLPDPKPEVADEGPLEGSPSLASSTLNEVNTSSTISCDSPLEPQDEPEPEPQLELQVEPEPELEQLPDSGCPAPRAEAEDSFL

Sequence of Tyrosine-protein kinase Lyn (Homo sapiens) (P07948 2-512 limits assumed): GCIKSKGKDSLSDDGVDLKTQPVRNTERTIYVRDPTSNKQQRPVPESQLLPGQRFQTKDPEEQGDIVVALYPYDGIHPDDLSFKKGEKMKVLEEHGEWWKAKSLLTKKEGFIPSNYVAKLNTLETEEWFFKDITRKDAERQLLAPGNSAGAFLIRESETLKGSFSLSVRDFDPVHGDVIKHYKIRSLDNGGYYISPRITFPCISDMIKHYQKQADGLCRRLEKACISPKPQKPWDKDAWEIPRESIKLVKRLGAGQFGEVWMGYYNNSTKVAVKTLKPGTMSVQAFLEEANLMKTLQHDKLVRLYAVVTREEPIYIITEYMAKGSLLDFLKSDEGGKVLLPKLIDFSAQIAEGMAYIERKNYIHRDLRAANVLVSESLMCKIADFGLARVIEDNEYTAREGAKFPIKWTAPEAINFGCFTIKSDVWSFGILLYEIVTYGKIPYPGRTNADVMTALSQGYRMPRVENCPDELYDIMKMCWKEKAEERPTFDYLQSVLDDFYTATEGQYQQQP
Sequence of Leukocyte tyrosine kinase receptor (Homo sapiens) (P29376 whole entry): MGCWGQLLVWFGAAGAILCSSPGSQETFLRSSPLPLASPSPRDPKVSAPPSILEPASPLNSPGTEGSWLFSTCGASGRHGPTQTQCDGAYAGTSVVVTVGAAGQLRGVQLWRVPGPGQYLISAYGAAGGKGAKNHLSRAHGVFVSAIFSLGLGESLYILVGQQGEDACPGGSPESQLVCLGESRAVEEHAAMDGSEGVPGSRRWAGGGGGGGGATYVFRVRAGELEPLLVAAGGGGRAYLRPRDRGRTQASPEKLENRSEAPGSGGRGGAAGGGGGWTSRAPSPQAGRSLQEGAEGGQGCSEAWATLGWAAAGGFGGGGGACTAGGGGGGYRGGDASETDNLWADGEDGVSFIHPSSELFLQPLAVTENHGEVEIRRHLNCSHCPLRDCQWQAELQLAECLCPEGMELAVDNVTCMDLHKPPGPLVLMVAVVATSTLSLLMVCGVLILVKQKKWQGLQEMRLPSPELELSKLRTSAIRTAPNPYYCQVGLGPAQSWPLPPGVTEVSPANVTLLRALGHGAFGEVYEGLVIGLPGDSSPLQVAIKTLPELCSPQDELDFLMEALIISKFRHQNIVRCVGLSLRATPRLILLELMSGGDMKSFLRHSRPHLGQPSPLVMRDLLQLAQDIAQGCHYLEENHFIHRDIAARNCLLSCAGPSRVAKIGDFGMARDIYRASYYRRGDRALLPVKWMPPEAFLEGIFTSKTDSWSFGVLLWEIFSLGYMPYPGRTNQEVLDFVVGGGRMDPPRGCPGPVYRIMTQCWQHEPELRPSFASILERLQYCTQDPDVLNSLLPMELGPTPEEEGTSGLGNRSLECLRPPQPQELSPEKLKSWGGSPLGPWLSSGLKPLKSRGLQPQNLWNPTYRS

`CN(C)c1ccc2c(c1)/C(=C/Nc1ccc(S(N)(=O)=O)cc1)C(=O)N2`: the inhibition in test [1] amounted to 2.8%; in [2] it was 3.6%; in test [3], 22.4%; in test [4], 2.71%; in test [5], 17.4%; in [6], 1.88%. The inhibition in test [7] was 10.8%; in test [8], -0.65%; in test [9] it was 4.48%; in [10], 8.66%; in test [11], 46.8%; in test [12], 26.7%. Further, the inhibition in [13] was determined as 66.9%; in [14] it was 14.4%; in test [15], 65.3%; in test [16], 3.45%; in [17], 28.2%; in test [18], 14.9%. Also, the inhibition in test [19] came to 60.9%; in test [20] it was 26.8%.

For the compound `CN(C)CCOc1ccc(-c2cc(-c3ccc4c(c3)CCC4=NO)c(-c3ccncc3)o2)cc1`, the inhibition is -0.32% in test [1]; 0.86% in test [2]; 4.14% in test [3]; 0.71% in test [4]; 3.2% in test [5]; 4.1% in [7]. Further, the inhibition in test [8] was 12.9%; in test [9] it was 5.81%; in test [10], -0.04%; in test [11] it was -1%; in test [12], 3.05%; in test [13], 9.14%. Moreover, the inhibition in test [14] is 0.21%; in [15], 2.8%; in test [16], -0.07%; in [17], 2.19%; in test [18], 0.77%; in test [19] it was 4.25%. In addition, the inhibition in [20] was 2.38%.

Turning to `N#Cc1ccc(Oc2nccc(-c3c(-c4ccc(F)cc4)ncn3C3CCNCC3)n2)cc1`, the inhibition came out at 5.69% in test [1]; 5.36% in test [2]; 7.26% in test [3]; 3.37% in [4]; 4.34% in test [5]; 2.29% in test [6]. In addition, the inhibition in test [7] amounted to 2.26%; in test [8], 3.69%; in test [9], 6.49%; in test [10], 1.86%; in test [11], 0.9%; in test [12], 4.83%. The inhibition is 10.1% in test [13]; 3.33% in test [14]; 4.12% in test [15]; 3.29% in test [16]; 8.12% in [17]; 3.7% in [18]. The figures for the inhibition in [19] and in test [20] were 3.69% and 2.5%, respectively.

Regarding `O=C(NCC1CC1)c1ccc(-c2cccc(C(=O)NC3CC3)c2)cc1`, the inhibition in test [1] was -0.6%; in test [2], 0.78%; in test [3] it was 1.7%; in test [4], 0.33%; in test [5] it was 2.4%; in test [6] it was 0.92%. Besides, the inhibition in test [7] is 3.13%; in test [8] it was 5.94%; in [9], -2.79%; in test [10], 6.72%; in [11] it was 7.49%; in test [12], 8.93%. In addition, the inhibition is 6.92% in test [13]; -0.01% in [14]; -0.59% in test [15]; 4.42% in [16]; 0.5% in test [17]; -0.78% in test [18]. Besides, the inhibition is 2.85% in [19] and 9.04% in test [20].

Consider `Cc1ccc(C(=O)NC(C)C)cc1-c1ccc(C(=O)NCC2CC2)cc1`, for which the inhibition in test [1] is -1.83%; in test [2], -2.52%; in [3], -1.28%; in test [4], -1.84%; in test [5], -0.78%; in test [6], -1.23%. Also, the inhibition in test [7] was -0.29%; in test [8], -2.98%; in [9] it was -5.28%; in [10] it was -2.44%; in [11], -2.53%; in test [12], 0.96%. In addition, the inhibition worked out at 2.31% in test [13]; 2.27% in [14]; 2.56% in [15]; 1.13% in test [16]; 4.14% in test [17]; 1.87% in test [18]. In addition, the values for the inhibition in [19] and in test [20] were 2.98% and 0.76%, respectively.

Turning to `COc1ccc(-c2ccc3c(NC(=O)C4CC4)n[nH]c3n2)cc1`, the inhibition in test [1] worked out at 1.49%; in test [2], 1.25%; in [3], 5.43%; in [4], 0.89%; in test [5], 5.03%; in test [6], 0.16%. The inhibition in [7] stood at 3.67%; in [8], 1.87%; in test [9] it was 7.43%; in [10], 0.33%; in [11] it was 3.83%; in test [12], 3.05%. Also, the inhibition in test [13] was determined as 12.2%; in test [14] it was 1.56%; in [15], 5.35%; in test [16], 3.4%; in [17], 7.13%; in [18] it was 4.3%. The inhibition worked out at 9.71% in test [19] and 1.45% in test [20].

As to `O=C1Nc2ccc(I)cc2C1=Cc1cc(Br)c(O)c(Br)c1`, the inhibition in test [1] was found to be 9.99%; in test [2] it was 4.2%; in [3], 7.49%; in test [4] it was 2.6%; in test [5], 4.55%; in [6], 2.32%. In addition, the inhibition is 2.36% in test [7]; 1.23% in [8]; 4.15% in test [9]; 1.59% in test [10]; 6.35% in test [11]; 2.96% in test [12]. Besides, the inhibition was 9.37% in test [13]; 2.93% in test [14]; 3.36% in test [15]; 2.82% in [16]; 5.91% in [17]; 3.34% in test [18]. The inhibition stood at 7.24% in [19] and 0.08% in test [20].

By inhibition is commonly meant the change of the read-out against control, counted positive when it falls.
